# The full ranking holds about 33,000 sequences; the median of “E-score (-0.5 to 0.5)” is about -8e-05, and the highest 2% start at about 0.23. Shown is part of a subset that was picked to be rich in the highest values.
# Molecular target: T1, Nrg2 (UniProt P38082)
# T1 sequence: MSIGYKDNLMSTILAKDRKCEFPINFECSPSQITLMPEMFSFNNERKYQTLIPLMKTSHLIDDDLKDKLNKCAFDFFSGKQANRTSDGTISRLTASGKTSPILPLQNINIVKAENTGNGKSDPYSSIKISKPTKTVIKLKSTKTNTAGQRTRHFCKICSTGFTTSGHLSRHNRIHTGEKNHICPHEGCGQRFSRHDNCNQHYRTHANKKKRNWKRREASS
# Experiment: PBM E-score (8-mer binding enrichment) (E-score (-0.5 to 0.5)); higher = stronger / more preferred TF binding
# Settings: protein concentration: 100 nM; construct: GST-full length
# Description: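 Universal 'all 10-mer' protein binding microarrays (Agilent AMADID 015681) probed with GST-tagged S. cerevisiae TFs (full-length or DBD) made by in vitro transcription/translation (PURExpress), about 100-200 nM. Bound TF was detected with fluorescent anti-GST. Each ungapped 8-mer (which stands for itself and its reverse complement) is scored by the PBM enrichment score (E-score), a modified Wilcoxon-Mann-Whitney statistic from -0.5 to +0.5, computed with the Universal PBM Analysis Suite. Scale: above 0.35 generally sequence-specific binding.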
row,Sequence,PBM E-score
1,CAGCTCAC,-0.161
2,CTACGTTC,-0.178
3,ACTTGGCC,-0.0839
4,AGAGATTA,0.0613
5,GCCTGAAA,0.115
6,GTGGTCCA,0.0422
7,ATATCTCC,0.251
8,ACGCGGTA,-0.152
9,AATGACGG,0.125
10,CGAAGACG,-0.0796
11,AGTAGTTC,0.207
12,CCCGAAAA,0.129
13,AGTGGTCA,-0.145
14,CCGCCTGA,-0.0981
15,ATTTCTCA,0.0394
16,GGCGAAGA,-0.0414
17,GCTAACCA,-0.172
18,GGGGCCCA,0.117
19,GCGTCGTA,0.0775
20,AAACAGTG,0.167
21,GGCAGAAA,0.286
22,AGGCGCCC,-0.0716
23,CATTGCAG,0.0963
24,CGGGTCGA,-0.181
25,ACCCACCC,0.243

row,Sequence,PBM E-score
1,CGCATTCA,0.0356
2,AATACTAC,0.0385
3,CTATCATA,0.125
4,CATTAAGA,-0.214
5,AACGCGCG,0.319
6,ATCAAAAG,0.00066
7,CCCGAGGC,-0.176
8,AATTGGGC,-0.0483
9,ATATCGCA,-0.0927
10,ATCCCCTA,0.0411
11,AGTAGGAA,-0.0957
12,ATCCAACG,-0.165
13,CTGTCGAC,-0.0435
14,CCGCAGAG,-0.193
15,ACGGGCGC,0.0207
16,CCCTGAGC,0.236
17,CATCAGGG,0.229
18,GTCAGGGA,0.18
19,CGCGACCA,0.23
20,GTCCGCGA,-0.0693
21,AAGCAACG,0.161
22,CCAGGGAC,0.366
23,AAGCTAAT,0.11
24,AGGGACGC,0.196
25,TCTCTCAA,0.14

row,Sequence,PBM E-score
1,ACTCAGGA,-0.067
2,AGAAACAA,0.258
3,GATCAACA,-0.0582
4,AATTTCGC,0.244
5,GTCACGTA,-0.249
6,GCGGCCAA,-0.133
7,TAGACCAA,0.121
8,CCTCTTGA,0.0273
9,CAAGAGAG,-0.0197
10,AATCATTA,0.0429
11,AATACTAT,0.0268
12,AACCCCTG,0.055
13,GATAAATA,0.262
14,ACTGTGGA,-0.109
15,AGGGTCGA,0.262
16,GGTTCAAA,0.0475
17,AGTGGTTC,-0.0506
18,AGCGGGTC,-0.21
19,ATACAACC,-0.00323
20,ATCGCGCC,0.201
21,ATGAGCAA,0.121
22,AAGAGAAG,-0.0556
23,CCCCGCGG,0.0578
24,TTAATAAA,0.201
25,ATATCCGG,0.0451

row,Sequence,PBM E-score
1,AGTAGTAT,0.114
2,GAATAACA,0.265
3,TCGGAACA,0.313
4,CTGTAACC,0.108
5,CTAATTGC,0.0943
6,ATGATGGG,0.0257
7,ATGGTGGA,-0.0629
8,AATGGCCG,-0.134
9,CCTGAAGG,-0.0247
10,CTTGCGCC,-0.0573
11,AACGAAAG,-0.0319
12,CGAGGAAC,0.269
13,TAAATATA,0.144
14,GAATTATA,0.0673
15,GCGCTGGA,0.0138
16,CGAGTGCA,0.0846
17,CATCGCGA,0.127
18,GCCCACCC,0.184
19,CATTGACG,-0.0426
20,AGGGTCCA,0.439
21,ACAACGGT,-0.0246
22,CATTAATA,0.155
23,ACCGCATA,0.0956
24,CAGCCTAG,0.0198
25,ATCCCTGG,0.302

row,Sequence,PBM E-score
1,ATCCGAAC,0.0668
2,ATTTCGTA,0.0258
3,AGCAGACC,0.135
4,GGGCGCCA,0.191
5,AGTGAAAG,-0.0491
6,ATTTTCCG,0.249
7,GACTCACA,0.0103
8,ATTAATTG,0.142
9,TACAAACA,0.243
10,CGCAAGAA,0.299
11,GCTGAAAA,0.114
12,CGAGATTA,0.252
13,TATATTAA,0.234
14,AACCTCAG,0.072
15,CAACCCTA,0.0574
16,CATATAAG,0.0579
17,AGCGCGGC,0.0579
18,AAAGTAGT,0.0374
19,ATGCTCCA,0.0544
20,AGGGGTCG,0.0876
21,CCCCTGGC,0.11
22,CTTATAAA,0.131
23,GGGGACTA,-0.0994
24,ATCATTTC,0.242
25,CCCTGAAC,0.282

row,Sequence,PBM E-score
1,CTGCGCTC,-0.146
2,CACCTCTC,-0.0403
3,AAAAGGCC,-0.197
4,GCTAACAA,-0.0183
5,GTAATCGA,0.154
6,CCCCACCC,0.162
7,GCGCGCGC,0.415
8,AGCGGTAG,-0.196
9,ACGACCAA,-0.12
10,CTCGCGAG,0.257
11,GATAGAGA,-0.0171
12,ATTTAATA,0.247
13,GGTGAGAA,-0.0568
14,GAATGATC,-0.0614
15,GAAAGCCC,0.0882
16,CTGACTGA,-0.0542
17,TGACGTAA,-0.175
18,GCGCTTCC,-0.0589
19,CAGGGACC,0.4
20,AGCAATAC,0.12
21,AAGGATTA,-0.0123
22,ACTCTAAA,0.101
23,CTAAGGAA,0.0506
24,AACTCGGC,0.245
25,AATTGGGG,-0.0654

row,Sequence,PBM E-score
1,CTATCCGA,-0.04
2,CTCGGTCA,-0.0604
3,ATTTATCC,0.247
4,AAATACAA,0.0802
5,ACAACATC,-0.042
6,ACAGACAG,0.255
7,CACGGCGA,0.0616
8,ACCTCAAC,0.0405
9,AGCGCGCG,0.274
10,AAGGGCCC,0.347
11,ATTGTTTC,0.256
12,CTTAAAAC,0.0325
13,GGCATGCA,-0.113
14,AATGCGAG,0.107
15,CGAATCAG,0.122
16,CTATGGCA,-0.0101
17,ATAGGGGG,-0.364
18,AGAGAAAG,-0.00961
19,AGCGGCCT,-0.275
20,AGCCTGGA,-0.0491
21,ATTTCCCA,0.153
22,CATTCGAA,0.0948
23,AAAATGGG,-0.0403

# — the supplement of paper PMC3334620
